Molecules are shown by their SMILES. Values without a mark were called inactive. Inconclusive results are not listed. Activity calls are given as the source filed them. Unless noted, calls follow the shape of the dose curve; as a rule, active = well fitted curve in the direction sought with a large enough effect; inconclusive = small, poorly fitted or top-dose-only effect, or another doubt; inactive = no such curve, though single readings can be large; an effect the other way counts as inactive or inconclusive.

Experiment [1] has as its target Cytochrome P450 3A4 (Homo sapiens) (UniProt P08684). Kind of experiment: qHTS Assay for Inhibitors and Substrates of Cytochrome P450 3A4 (AID 884). Also: series mostly up to about 57 µM; nearly all actives have a fitted effect of over 50% in size. The gist of the method:
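Luminescent readout of luciferin produced by CYP3A4 (20 nM) dealkylation of Luciferin-PPXE, 25 uM (its KM). NADPH-driven reaction ran 60 min at RT after 10 min compound preincubation; data scaled to 57 uM ketoconazole as 100% inhibition.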

A short description of experiment [2]: Confirmation and Secondary Assay for Modulators of Hemoglobin Beta Chain Splicing at IVS2 654 locus (AID 910).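 Also: per-well total GFP intensity by laser scanning cytometry after 2-day treatment.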 The gist of the method:
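HeLa cells stably carrying EGFP interrupted by mutant beta-globin IVS2-654 intron (CMV-driven) were treated with compound for 2 days at 37C; corrected splicing was scored as total peak GFP intensity per well (488 nm excitation, 500-520 nm emission).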

Experiment [3] can be described thus: Confirmation and Secondary Assay for Modulators of Hemoglobin Beta Chain Splicing at IVS2 705 locus (AID 930).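 Also: HeLa cells stably expressing the EGFP-705 splicing reporter; series mostly up to about 46 µM.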 The gist of the method: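 Restored EGFP fluorescence after 2-day compound exposure reports splicing correction in IVS2-705 EGFP reporter HeLa cells; positive control was 500 nM splice-blocking PNA oligo. Signal measured as well total peak GFP intensity (488 nm excitation).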

For experiment [4], the target named is Ubiquitin carboxyl-terminal hydrolase 1 (Homo sapiens) (UniProt O94782). Kind of experiment: Inhibitors of USP1/UAF1: Pilot qHTS (AID 504865).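 Also: rhodamine fluorescence freed from ubiquitin-rhodamine substrate followed over time; top concentration of the series differs between compounds; nearly all actives have a fitted effect of over 35% in size.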 The gist of the method: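 Enzyme-free wells gave the negative control, while test wells held 1nM USP1/UAF1 preincubated with compound for 15 min at room temperature. Ub-Rho at 150nM final started the reaction, and fluorescence at 480/540 nm was recorded kinetically.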
On the technique in general: qHTS replaces the single test concentration by a dilution series.

In experiment [5] the test system is Zika virus NS2B-NS3 protease. In words: Primary screen GU AMC qHTS for Zika virus inhibitors (AID 1347154). Also: nearly all actives have a fitted effect of over 70% in size. The gist of the method:
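Unlinked Zika NS2B hydrophilic domain/NS3 protease domain noncovalent complex (25 nM final) in 10 mM Tris-HCl pH 8.0, 0.01% Tween 20, with AMC peptide substrate. Fluorescence (ex 340, em 450 nm) change over 15 min, room temperature; percent inhibition fitted to 4-parameter Hill equation.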

A short description of experiment [6]: Primary qHTS for small molecule stabilizers of the endoplasmic reticulum resident proteome: Secreted ER Calcium Modulated Protein (SERCaMP) assay (AID 1508630). The essentials:
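The SH-SY5Y reporter protocol was run at 3 concentrations up to 38.3 uM (primary) or 11 concentrations (follow-up): 16 h compound, 100 nM thapsigargin for 4 h, then extracellular luciferase luminescence.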

The target of experiment [7] is Glucocorticoid receptor (Homo sapiens) (UniProt P04150). In words: GR-GFP Redistribution (AID 450;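 active = compounds whose dose series gives a full or clear partial fitted curve of increased nuclear translocation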; also: potency is read from the fitted curve at half-maximal effect). The settings on record: U2OS GR-GFP nuclear translocation, laser cytometry, 2 h.
For experiment [8], the target named is 3',5'-cyclic-AMP phosphodiesterase 4B (Homo sapiens) (UniProt Q07343). Kind of experiment: qHTS Assay for Inhibitors of PDE-IV (AID 607; active = well fitted activation curve with a large enough effect in the main read-out, with a control signal flat, not every such curve was filed as active). The gist of the method:
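HEK293 ACTOne cells with CNG channel (1000/well), endogenous PDE4; membrane potential dye, compounds up to 22.9 uM final. Fluorescence Ex 535/Em 590; RO 20-1724 (100 uM final) as reference.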

Experiment [9] concerns the target Cytochrome P450 2C9 (Homo sapiens) (UniProt P11712). In words: qHTS Assay for Inhibitors and Substrates of Cytochrome P450 2C9 (AID 883). Also: potency is read from the fitted curve at half-maximal effect; nearly all actives have a fitted effect of over 60% in size. The essentials:
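CYP2C9 deoxyluciferin hydroxylation, 37C, 60 min with NADPH regeneration; 10nM enzyme, 100uM Luciferin-H (KM). Glo detection reagent stopped reaction; luminescence normalized to sulphaphenazole (57uM) full inhibition.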

The target of experiment [10] is Cytochrome P450 2C19 (Homo sapiens) (UniProt P33261). In words: qHTS Assay for Inhibitors and Substrates of Cytochrome P450 2C19 (AID 899). Also: potency is read from the fitted curve at half-maximal effect; nearly all actives have a fitted effect of over 60% in size. The essentials: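 In 50mM KPO4, the reaction held 5nM enzyme and KM-level (10uM) Luciferin-H EGE; it ran 60 min at 37C after NADPH regeneration and a 10 min compound preincubation. Luminescence values were scaled to 57uM ketoconazole as complete inhibition.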

Experiment [11] concerns the target DNA dC->dU-editing enzyme APOBEC-3G (Homo sapiens) (UniProt Q9HC16). Kind of experiment: qHTS for inhibitors of Vif-A3G interactions: Validation (AID 588379). The gist of the method: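 Yellow fluorescence (Ex 488, Em 500-530) of Vif-coexpressing HeLa A3G-eYFP cells, scanned by Acumen cytometer, reports blocked A3G degradation. Cells plated at 700/well overnight at 37 deg C before compound addition, then a further overnight compound incubation at 37 deg C.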

Experiment [12] has as its target Glucocorticoid receptor (Homo sapiens) (UniProt P04150). In words: GR-EFC Redistribution (AID 451; calls by dose curve; also: potency is read from the fitted curve at half-maximal effect). As to conditions: CHO-K1 GR-EFC translocation, beta-gal luminescence, 2 h. The gist of the method:
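CHO-K1 cells stably expressing nuclear-localized β-gal enzyme acceptor and GR fused C-terminally to the enzyme donor fragment; ligand-driven nuclear translocation restores β-gal by complementation. Compounds titrated up to 46 uM final, 2 h at 37 °C; luminescence read.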

The target in experiment [13] is Mitogen-activated protein kinase 10 (Mus musculus) (UniProt Q61831). In words: JNK3 AlphaScreen Assay (AID 530; active = well fitted curve in either direction with a large enough effect, not every such curve was filed as active;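 also: kinase came from lysate of stimulated human HepG2 cells; signal reports phosphorylation of biotinylated GST-cJun 1-79 at Ser73 with 10 µM ATP; series mostly up to about 57 µM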). The essentials:
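Phosphorylation of biotinylated GST-cJun(1-79) at Ser73 is measured by AlphaScreen proximity luminescence. Enzyme is JNK3 in HepG2 lysates activated with interleukin-1beta and tumor necrosis factor alpha; ATP is 10 uM final.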
In general terms: Bead proximity is the source of the signal in Alpha formats.

The target in experiment [14] is Cytochrome P450 3A4 (Homo sapiens) (UniProt P08684). In words: qHTS Assay for Activators of Cytochrome P450 3A4 (AID 885). Also: nearly all actives have a fitted effect of over 65% in size. The gist of the method: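 Human CYP3A4 dealkylates Luciferin-PPXE to luciferin, which luciferase detection converts to light. Substrate was at its KM (25uM), buffer 200mM KPO4, reaction 60 min at RT.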
The target in experiment [15] is Cytochrome P450 2D6 (Homo sapiens) (UniProt P10635). Kind of experiment: qHTS Assay for Inhibitors and Substrates of Cytochrome P450 2D6 (AID 891). Also: potency is read from the fitted curve at half-maximal effect; nearly all actives have a fitted effect of over 60% in size. The gist of the method: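 Luminescent read-out of luciferin formed by 5 nM human CYP2D6 demethylating 30 uM Luciferin-ME EGE (Km level) over 60 min at room temperature after NADPH regeneration addition. Data normalized to full inhibition by 1.43 uM quinidine.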
Chain of Cytochrome P450 2D6 (Homo sapiens) (P10635 whole entry, looked up): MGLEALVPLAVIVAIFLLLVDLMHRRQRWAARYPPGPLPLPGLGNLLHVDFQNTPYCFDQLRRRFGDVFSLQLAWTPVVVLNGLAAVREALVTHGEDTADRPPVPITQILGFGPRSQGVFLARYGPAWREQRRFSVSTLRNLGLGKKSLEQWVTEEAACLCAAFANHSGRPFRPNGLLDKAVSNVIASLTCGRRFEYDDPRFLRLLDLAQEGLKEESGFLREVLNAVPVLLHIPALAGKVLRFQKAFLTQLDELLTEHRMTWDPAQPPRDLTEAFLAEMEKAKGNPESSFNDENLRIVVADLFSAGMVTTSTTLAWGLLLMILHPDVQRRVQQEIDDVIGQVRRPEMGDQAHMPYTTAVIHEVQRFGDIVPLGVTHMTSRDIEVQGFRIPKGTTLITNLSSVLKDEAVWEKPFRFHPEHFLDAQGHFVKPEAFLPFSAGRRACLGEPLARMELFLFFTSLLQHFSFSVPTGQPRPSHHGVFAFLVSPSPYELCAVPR

Chain of Glucocorticoid receptor (Homo sapiens) (P04150 whole entry, looked up, the tested form may be a part): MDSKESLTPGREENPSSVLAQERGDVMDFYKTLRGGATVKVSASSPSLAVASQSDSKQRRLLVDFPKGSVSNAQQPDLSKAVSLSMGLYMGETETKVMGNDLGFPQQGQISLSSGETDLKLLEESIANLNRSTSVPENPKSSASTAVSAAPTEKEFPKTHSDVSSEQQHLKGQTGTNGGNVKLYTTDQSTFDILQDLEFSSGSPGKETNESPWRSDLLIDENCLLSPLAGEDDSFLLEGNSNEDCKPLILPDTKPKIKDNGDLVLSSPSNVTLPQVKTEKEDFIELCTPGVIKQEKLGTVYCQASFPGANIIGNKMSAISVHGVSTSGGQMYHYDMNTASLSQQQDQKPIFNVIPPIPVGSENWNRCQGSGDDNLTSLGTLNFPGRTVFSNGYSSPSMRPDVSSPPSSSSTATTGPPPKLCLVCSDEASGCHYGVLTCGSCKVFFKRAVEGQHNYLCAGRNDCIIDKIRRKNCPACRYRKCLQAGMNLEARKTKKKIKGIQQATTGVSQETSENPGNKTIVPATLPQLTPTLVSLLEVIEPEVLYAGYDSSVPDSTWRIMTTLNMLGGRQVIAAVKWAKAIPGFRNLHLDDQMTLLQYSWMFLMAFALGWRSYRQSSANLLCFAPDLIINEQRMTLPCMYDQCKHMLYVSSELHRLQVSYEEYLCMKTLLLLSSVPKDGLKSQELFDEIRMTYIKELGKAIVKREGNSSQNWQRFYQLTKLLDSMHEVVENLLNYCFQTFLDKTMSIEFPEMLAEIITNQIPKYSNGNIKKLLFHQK
Chain of Cytochrome P450 3A4 (Homo sapiens) (P08684 whole entry, looked up): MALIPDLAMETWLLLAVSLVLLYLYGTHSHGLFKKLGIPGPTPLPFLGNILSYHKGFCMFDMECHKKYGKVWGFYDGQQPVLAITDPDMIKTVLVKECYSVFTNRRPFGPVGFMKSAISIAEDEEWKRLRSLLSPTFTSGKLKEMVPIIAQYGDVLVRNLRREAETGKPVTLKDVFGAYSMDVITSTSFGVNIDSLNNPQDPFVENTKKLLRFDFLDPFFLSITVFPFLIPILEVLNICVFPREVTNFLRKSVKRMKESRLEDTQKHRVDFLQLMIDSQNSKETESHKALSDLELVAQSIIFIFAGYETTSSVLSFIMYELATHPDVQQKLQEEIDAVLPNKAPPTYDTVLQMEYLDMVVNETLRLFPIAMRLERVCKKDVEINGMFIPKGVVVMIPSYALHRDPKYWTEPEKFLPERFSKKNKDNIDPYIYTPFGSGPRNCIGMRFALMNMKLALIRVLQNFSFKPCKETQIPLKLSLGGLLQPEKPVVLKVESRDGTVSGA
Chain of 3',5'-cyclic-AMP phosphodiesterase 4B (Homo sapiens) (Q07343 whole entry, looked up): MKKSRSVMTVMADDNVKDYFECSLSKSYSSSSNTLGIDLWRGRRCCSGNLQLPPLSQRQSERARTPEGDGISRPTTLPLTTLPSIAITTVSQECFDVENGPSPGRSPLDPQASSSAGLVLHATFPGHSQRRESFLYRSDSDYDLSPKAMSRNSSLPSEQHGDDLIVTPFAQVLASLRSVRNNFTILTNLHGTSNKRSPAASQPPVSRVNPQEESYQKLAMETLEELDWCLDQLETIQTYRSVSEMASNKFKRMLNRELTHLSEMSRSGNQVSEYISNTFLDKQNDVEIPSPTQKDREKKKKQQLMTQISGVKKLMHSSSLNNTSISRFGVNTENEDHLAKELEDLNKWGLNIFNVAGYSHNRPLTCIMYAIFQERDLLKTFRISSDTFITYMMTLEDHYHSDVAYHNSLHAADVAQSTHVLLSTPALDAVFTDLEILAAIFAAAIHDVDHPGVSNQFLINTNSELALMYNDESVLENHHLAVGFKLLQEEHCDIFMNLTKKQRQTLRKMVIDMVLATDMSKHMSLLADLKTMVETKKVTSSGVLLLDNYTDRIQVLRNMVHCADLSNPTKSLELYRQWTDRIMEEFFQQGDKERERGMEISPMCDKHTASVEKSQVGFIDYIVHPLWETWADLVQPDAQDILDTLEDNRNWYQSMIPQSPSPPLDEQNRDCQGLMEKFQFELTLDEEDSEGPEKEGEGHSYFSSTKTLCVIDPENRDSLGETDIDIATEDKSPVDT
Chain of DNA dC->dU-editing enzyme APOBEC-3G (Homo sapiens) (Q9HC16 whole entry, looked up): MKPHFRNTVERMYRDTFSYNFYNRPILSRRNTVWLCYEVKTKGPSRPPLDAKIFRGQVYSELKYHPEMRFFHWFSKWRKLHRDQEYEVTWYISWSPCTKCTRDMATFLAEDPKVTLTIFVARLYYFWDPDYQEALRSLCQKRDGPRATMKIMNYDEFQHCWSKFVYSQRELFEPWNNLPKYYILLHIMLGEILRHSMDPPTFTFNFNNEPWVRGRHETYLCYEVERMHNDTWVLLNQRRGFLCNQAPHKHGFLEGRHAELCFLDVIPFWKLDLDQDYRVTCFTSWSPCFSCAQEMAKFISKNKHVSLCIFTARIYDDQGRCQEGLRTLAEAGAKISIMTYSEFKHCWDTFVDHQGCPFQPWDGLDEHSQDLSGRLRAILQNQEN
Chain of Cytochrome P450 2C19 (Homo sapiens) (P33261 whole entry, looked up): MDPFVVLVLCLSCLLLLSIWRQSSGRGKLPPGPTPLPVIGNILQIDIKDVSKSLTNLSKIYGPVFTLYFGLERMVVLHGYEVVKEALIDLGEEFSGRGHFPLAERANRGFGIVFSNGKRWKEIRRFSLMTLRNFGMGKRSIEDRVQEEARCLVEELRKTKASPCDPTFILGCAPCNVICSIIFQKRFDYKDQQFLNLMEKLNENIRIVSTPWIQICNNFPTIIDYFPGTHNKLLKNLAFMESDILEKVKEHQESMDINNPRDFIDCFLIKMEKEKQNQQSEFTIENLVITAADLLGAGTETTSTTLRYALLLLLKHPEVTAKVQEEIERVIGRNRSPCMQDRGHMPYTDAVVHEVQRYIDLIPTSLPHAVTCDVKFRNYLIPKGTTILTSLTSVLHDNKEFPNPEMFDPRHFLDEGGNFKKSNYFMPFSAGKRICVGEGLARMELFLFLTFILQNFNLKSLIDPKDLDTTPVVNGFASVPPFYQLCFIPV
Chain of Ubiquitin carboxyl-terminal hydrolase 1 (Homo sapiens) (O94782 whole entry, looked up): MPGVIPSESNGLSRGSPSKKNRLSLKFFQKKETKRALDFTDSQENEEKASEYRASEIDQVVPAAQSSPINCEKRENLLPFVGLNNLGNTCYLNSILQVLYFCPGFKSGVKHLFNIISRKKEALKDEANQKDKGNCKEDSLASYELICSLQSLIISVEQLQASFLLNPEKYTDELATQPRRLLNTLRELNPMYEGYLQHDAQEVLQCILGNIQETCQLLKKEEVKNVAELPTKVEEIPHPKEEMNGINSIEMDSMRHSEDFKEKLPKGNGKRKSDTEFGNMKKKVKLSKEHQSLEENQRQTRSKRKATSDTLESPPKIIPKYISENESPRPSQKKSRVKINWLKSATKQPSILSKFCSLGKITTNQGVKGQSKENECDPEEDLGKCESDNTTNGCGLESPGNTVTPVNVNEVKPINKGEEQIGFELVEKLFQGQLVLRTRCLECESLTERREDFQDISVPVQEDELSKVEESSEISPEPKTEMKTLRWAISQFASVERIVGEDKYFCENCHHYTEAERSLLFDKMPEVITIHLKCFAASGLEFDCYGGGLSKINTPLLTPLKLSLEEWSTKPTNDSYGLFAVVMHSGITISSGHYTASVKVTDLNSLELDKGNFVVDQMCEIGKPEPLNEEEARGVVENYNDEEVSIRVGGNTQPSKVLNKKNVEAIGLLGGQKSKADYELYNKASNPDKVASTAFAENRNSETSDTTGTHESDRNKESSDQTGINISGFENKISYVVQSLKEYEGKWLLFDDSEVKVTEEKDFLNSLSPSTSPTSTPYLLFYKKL
Chain of Cytochrome P450 2C9 (Homo sapiens) (P11712 whole entry, looked up): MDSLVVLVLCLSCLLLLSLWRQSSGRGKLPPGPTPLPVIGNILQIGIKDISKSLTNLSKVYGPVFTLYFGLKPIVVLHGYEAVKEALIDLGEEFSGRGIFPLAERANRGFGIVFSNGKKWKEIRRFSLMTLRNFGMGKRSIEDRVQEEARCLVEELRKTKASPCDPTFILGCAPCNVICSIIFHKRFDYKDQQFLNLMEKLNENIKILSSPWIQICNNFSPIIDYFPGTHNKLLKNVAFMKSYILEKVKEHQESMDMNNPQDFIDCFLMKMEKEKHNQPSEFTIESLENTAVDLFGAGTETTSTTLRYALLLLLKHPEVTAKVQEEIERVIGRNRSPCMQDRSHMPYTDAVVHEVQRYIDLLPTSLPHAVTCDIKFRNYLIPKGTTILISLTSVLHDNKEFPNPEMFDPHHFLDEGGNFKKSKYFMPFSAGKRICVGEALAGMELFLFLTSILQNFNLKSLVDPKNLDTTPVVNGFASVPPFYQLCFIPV

For the compound `CC1OC(OC2C(CO)OC(OC3C(CO)OC(O)C(O)C3O)C(O)C2O)C(O)C(O)C1NC1C=C(CO)C(O)C(O)C1O` (stereo not drawn), the Potency result in [1], in experiment [4], in experiment [5] and in experiment [6] was “inactive” throughout. Also, the compound was classed as inactive in [2] and in [3].
For `Cc1c(C(=O)NN2CCOCC2)nn(-c2ccc(Cl)cc2Cl)c1-c1ccc(I)cc1`, the Potency in experiment [7] is more than 46 µM; in [9], 6.31 µM (active); in experiment [10], 7.94 µM (active). Besides, the Potency result in experiment [8], in experiment [11], in experiment [5] and in experiment [6] was “inactive” in each case.
Take `NCCCCNS(=O)(=O)c1ccc2c(Cl)cccc2c1`: the Potency was more than 46 µM in experiment [7], more than 46 µM in experiment [12], 2 µM (active) in experiment [9] and 0.0025 µM (active) in experiment [10]. For the same compound, the Potency entry in experiment [13], in [11], in [5] and in experiment [6] was “inactive” throughout.
Turning to `CNC(=O)[C@H]1O[C@H](n2cnc3c(NCc4cccc(I)c4)nc(Cl)nc32)[C@@H](O)[C@@H]1O`, the Potency in [7] is more than 46 µM. Moreover, the Potency entry in experiment [8], in experiment [11], in experiment [5] and in experiment [6] was “inactive” each time.
For the compound `CCN(CC)C[C@@H]1CCCCN1CC(=O)N1c2ccccc2C(=O)Nc2cccnc21`, the Potency entry in experiment [13], in experiment [8], in [14], in experiment [11], in [5] and in experiment [6] was “inactive” each time.
For `CCN(CC)c1ncnc2c1ncn2[C@@H]1O[C@@H](COP(=O)(O)OP(=O)(O)C(Br)(Br)P(=O)(O)O)[C@H](O)[C@H]1O`, the Potency entry in experiment [4], in experiment [11], in experiment [5] and in [6] was “inactive” throughout.
For the compound `O=C1C(=O)N(Cc2ccc(Cl)c(Cl)c2)c2ccccc21`, the Potency is more than 46 µM in [7], more than 46 µM in experiment [12] and 3.98 µM (active) in experiment [15]. The Potency entry in experiment [14], in experiment [11], in experiment [5] and in [6] was “inactive” in each case.
